USP17 block: blocks human USP17 ubiquitin-rhodamine cleavage; A8MUK1; inhibition, % at 50 µM; 47,000 compounds, 6.5% hits; purified USP17, Ub-rhodamine cleavage fluorescence, 3 h; AID 1645855
USP28 inh: blocks human USP28 ubiquitin-rhodamine cleavage; Q96RU2; purified USP28, Ub-rhodamine cleavage fluorescence, 30 min; inhibition, % at 25 µM; 47,000 compounds, 3% hits; AID 1645857
USP10 inh: blocks human USP10 ubiquitin-rhodamine cleavage | purified USP10, Ub-rhodamine fluorescence, 60 min | inhibition, % at 20 µM | 47,000 compounds, 1.1% hits
USP30 block: inhibitors of human USP30 deubiquitinase; Q70CQ3; purified USP30, Ub-rhodamine cleavage fluorescence; inhibition, % at 25 µM; 47,000 compounds, 5.3% hits; AID 1645860
USP8 block: blocks human USP8 ubiquitin-rhodamine cleavage; P40818; purified USP8, Ub-rhodamine cleavage fluorescence, 30 min; inhibition, % at 20 µM; 47,000 compounds, 4.2% hits; AID 1645853
Target sequence (P40818 whole entry, looked up): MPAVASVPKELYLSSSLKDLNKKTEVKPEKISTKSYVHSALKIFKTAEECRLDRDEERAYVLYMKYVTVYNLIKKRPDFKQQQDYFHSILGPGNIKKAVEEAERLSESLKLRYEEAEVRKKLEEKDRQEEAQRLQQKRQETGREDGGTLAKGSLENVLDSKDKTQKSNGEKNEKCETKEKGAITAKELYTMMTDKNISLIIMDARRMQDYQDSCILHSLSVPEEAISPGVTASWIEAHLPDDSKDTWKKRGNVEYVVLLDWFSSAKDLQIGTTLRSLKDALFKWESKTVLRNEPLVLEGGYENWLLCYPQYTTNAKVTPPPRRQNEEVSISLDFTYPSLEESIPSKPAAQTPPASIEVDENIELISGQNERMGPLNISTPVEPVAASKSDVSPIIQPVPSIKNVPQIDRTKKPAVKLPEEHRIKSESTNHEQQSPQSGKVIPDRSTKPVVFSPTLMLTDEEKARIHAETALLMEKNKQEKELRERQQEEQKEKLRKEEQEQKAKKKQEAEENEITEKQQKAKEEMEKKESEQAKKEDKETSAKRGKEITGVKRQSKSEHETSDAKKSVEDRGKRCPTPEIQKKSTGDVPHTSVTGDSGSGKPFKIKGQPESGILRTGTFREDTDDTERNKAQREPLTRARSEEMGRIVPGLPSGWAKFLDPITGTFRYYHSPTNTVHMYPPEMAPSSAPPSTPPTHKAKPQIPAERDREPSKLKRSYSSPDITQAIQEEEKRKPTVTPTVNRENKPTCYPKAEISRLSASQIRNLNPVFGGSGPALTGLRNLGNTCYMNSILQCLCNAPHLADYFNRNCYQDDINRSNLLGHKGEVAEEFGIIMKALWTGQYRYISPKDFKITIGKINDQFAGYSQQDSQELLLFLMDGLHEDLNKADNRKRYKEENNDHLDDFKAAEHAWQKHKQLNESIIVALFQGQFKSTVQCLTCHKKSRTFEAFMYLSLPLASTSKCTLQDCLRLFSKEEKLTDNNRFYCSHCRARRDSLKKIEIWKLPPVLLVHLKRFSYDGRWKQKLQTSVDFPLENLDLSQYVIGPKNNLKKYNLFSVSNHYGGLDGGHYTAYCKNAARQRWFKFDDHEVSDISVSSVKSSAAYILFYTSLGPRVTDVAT
* marks the source's active call; other numbers are inactive results; i = inactive; · = not tested or not shown. Compounds with a hit are over-represented: about 13% of the library has one in this group of screens. Rule as the data show it: active = inhibition above about 30%; inactive = the rest.

SMILES | USP17 block | USP28 inh | USP10 inh | USP30 block | USP8 block
O=C(CN1C(=O)NC2(CCCCC2)C1=O)Nc1ccc([N+](=O)[O-])cc1 | 65* | 20 | 11 | 28 | 17
COc1cccc(-n2c(CNCc3cccnc3)nc3ccc([N+](=O)[O-])cc3c2=O)c1 | 36* | 36* | 5 | 68* | -66
CC(=O)c1cccc(NC(=O)c2ccc(OC3CSC3)cc2)c1 | 13 | 15 | 10 | 19 | -20
Cn1c(NC(=O)c2ccc(-c3ccccc3)cc2)cc(=O)n(C)c1=O | -29 | -21 | -2 | -23 | -13
CN1[C@@H](CCC(=O)N2CCN(c3ccccn3)CC2)CNC(=O)[C@@H]2[C@H]1CCN2Cc1ccc(O)cc1 | -25 | 56* | -2 | 46* | 73*
CCc1cccc(N2CC(C(=O)N3CCN(c4ccccc4)CC3)CC2=O)c1 (stereo not drawn) | 8 | 8 | -1 | 11 | 12
CCOC(=O)CCn1c(=O)c2c(nc3oc(C(C)(C)C)cn32)n(C)c1=O | 15 | 12 | 2 | 32* | 11
O=C(Nc1sc2c(c1C(=O)NCc1cccnc1)CCCC2)c1csnn1 | 49* | 38* | 12 | 11 | -17
Cc1ccc(C(=O)N2CCC(Oc3ncccc3C(N)=O)C2)cc1 (stereo not drawn) | -1 | -6 | 0 | 5 | 1
O=C(Nc1c2c(nn1-c1ccc([N+](=O)[O-])cc1)CSC2)c1c(F)cccc1F | 27 | 5 | 34* | 27 | 0
COc1ccc(NC(=O)c2[nH]nc3c2CCc2ccccc2-3)c(OC)c1 | 15 | 11 | -1 | -53 | 2
Cc1nc(C2COCCN2C(=O)CC2CCCC2)cc(=O)[nH]1 (stereo not drawn) | -6 | -13 | -1 | -3 | -3
Cn1c(=O)c2c(-c3cccc(F)c3)c(Nc3ccccc3)oc2n(C)c1=O | -5 | 39* | 10 | 15 | -10
Cc1cc(NC(=O)c2ccc3c(=O)n4c(nc3c2)CCCCC4)no1 | 23 | 25 | 0 | 31* | 2
COC(=O)c1cc(O)cc(OC)c1C(=O)c1c(O)c(Cl)c(C)c(Cl)c1O | 18 | 15 | 2 | 10 | 4
COCCN1CCS(=O)(=O)c2c(F)c(N3CCCC3)nc(F)c21 | 11 | 14 | 1 | 25 | 3
O=C1Oc2nc3ccccc3cc2CN1Cc1ccco1 | 52* | 16 | 8 | 17 | 3
CCc1nnc2c(N3CCN(c4ccccn4)CC3)nc3ccccc3n12 | -4 | -3 | 0 | -27 | 2
COc1ccc(NC(=O)COc2ccc(C(=O)c3ccccc3)cc2)c(OC)c1 | 12 | -3 | 9 | 24 | -4
O=C(NCCn1ccc2ccccc21)c1cc2ccccc2oc1=O | 68* | -7 | 4 | 14 | 3
COc1cc2c(cc1OC)C(c1ccncc1)N(Cc1cnc(N)nc1)CC2 (stereo not drawn) | -26 | -16 | -3 | -30 | -74
CCOC(=O)CNC(=O)N1CCCCCC1c1cccs1 (stereo not drawn) | -9 | -11 | -1 | 4 | 0
CNc1nc(C2CCN(C)CC2)nc2c1CCN(C(=O)c1ccccn1)C2 | 0 | -7 | -3 | -19 | 8
CCOc1ccc2ncc(C(=O)c3ccc(OC)cc3)c(S(=O)(=O)c3ccccc3)c2c1 | 0 | -1 | 6 | -4 | -5
CCC1CCCCN1C(=O)CSc1nnc(CNC(=O)c2cccs2)o1 (stereo not drawn) | 13 | 4 | 2 | 1 | 10
SMILES | USP17 block | USP28 inh | USP10 inh | USP30 block | USP8 block
COc1ccc(NS(=O)(=O)c2cc(NC(=O)/C=C/c3ccco3)ccc2N2CCCC2)cc1 | 75* | 57* | 17 | 55* | 76*
O=C(C1CCN(c2nc3ccc(Cl)cc3[nH]2)CC1)N1CCC(Cc2ccccc2)CC1 | 2 | 20 | 4 | 13 | 0
CCN(CC)S(=O)(=O)c1ccc2c(c1)nc(CCC(=O)Nc1ccc(C)c(Cl)c1)n2CC | -12 | -5 | -2 | 39* | -15
O=C(COc1ccccc1C(=O)Nc1ccccc1)Nc1ccc2[nH]c(=O)[nH]c2c1 | 38* | 0 | -2 | -27 | -6
O=[N+]([O-])c1cc2c(cc1NC(c1ccccc1)c1ccccc1)OCCO2 | 4 | 9 | -2 | -34 | 10
Cc1ccc(-c2nc(SCC(=O)c3c(N)n(C4CC4)c(=O)[nH]c3=O)n[nH]2)cc1 | -64 | -39 | 3 | -116 | 5
c1ccc2c(c1)CCc1c-2nc2ccccc2c1N1CCOCC1 | 72* | 2 | -3 | -95 | 83*
COc1ccc2c(c1)CCc1c-2n[nH]c1C(=O)Nc1ccc(F)cc1C | 15 | 6 | 2 | 30* | 16
CN(Cc1ccc(C(C)(C)C)cc1)Cc1nc(N)nc(N)n1 | -41 | -16 | -3 | -23 | -4
COc1cccc(N2CCN(c3ccc4nnc(CCC(=O)N5CCc6ccccc6C5)n4n3)CC2)c1 | 72* | 39* | 8 | 48* | 11
Cc1cc2nc(Oc3cccc(Cl)c3)c3ccccc3n2n1 | 62* | -11 | 0 | -3 | 3
COc1ccccc1-n1c(O)c(C2NCCc3c2[nH]c2ccccc32)c(=O)[nH]c1=O (stereo not drawn) | -46 | -30 | -8 | -211 | -49
COc1ccc(NC(=O)COc2cc(CSc3ccccc3)ncc2OC)cc1 | 61* | 17 | 3 | 43* | 21
CCn1nnc2c(SCC(=O)N(C)c3ccccc3)ncnc21 | -2 | · | -3 | · | -2
Cc1nc2ccccc2nc1SCC(=O)Nc1ccc2c(c1)OCO2 | 47* | 6 | -1 | 66* | 2
Cc1ccc2c(c1)N(C)C(=O)c1cc(NC(=O)c3ccc(F)cc3)ccc1O2 | 23 | 24 | 40* | 89* | 77*
CC(C)C(NC(=O)c1ccc(C(C)(C)C)cc1)C(=O)OCC(=O)c1c[nH]c2ccccc12 (stereo not drawn) | -34 | -71 | -5 | -183 | -40
O=C(Nc1ccccc1F)C(=O)c1cn(CC(=O)N2CCCCC2)c2ccccc12 | -11 | -19 | 0 | -25 | -11
CCOc1ccc2c(c1)c(=O)c(C(=O)c1ccccc1)cn2CC(=O)Nc1ccccc1 | 60* | -3 | 29 | -22 | 43*
O=C(OC1CSc2nc3ccccc3n2C1)c1ccc([N+](=O)[O-])o1 (stereo not drawn) | 96* | -2 | 40* | -62 | 64*
Cc1cc(-c2noc(-c3cccnc3)n2)c2ccccc2n1 | 40* | 0 | -3 | 0 | -6
O=C(Nc1cnc(N2CCCC2)nc1)Nc1ccccc1Cl | 0 | 10 | 10 | 9 | 8
NC(=O)C1(N2CCCCC2)CCN(C(=O)c2[nH]nc3c2CCc2ccccc2-3)CC1 | 59* | 11 | -5 | 0 | 87*
O=C(CCCC(=O)c1ccccc1)Nc1ccc2c(c1)CCC2 | 17 | 8 | 4 | 4 | -43
Cc1ccc(NS(=O)(=O)c2ccc(C(=O)Nc3cc(S(=O)(=O)N4CCOCC4)ccc3N3CCOCC3)cc2)cc1 | 8 | 12 | 2 | 17 | 12

Screening data from PubChem BioAssay.
